Assay results taken from the supplement of paper PMC10849652.
Targets with a hit are over-represented here; the source holds about 8,800 in all. About 0.5% of all pairs of compound and target were hits. A number with no mark means an inactive call.

Tests used:
Test in all cases: log2 fold change, soluble protein after heating vs DMSO (PISA); higher = thermal stabilisation; K562 lysate, 10 uM; active = over 0.2 and 3.5 SD of the protein, either way, in both replicates (recomputed)
[1] = compound: CS(=O)(=O)CCNCc1ccc(-c2ccc3ncnc(Nc4ccc(OCc5cccc(F)c5)c(Cl)c4)c3c2)o1 [lapatinib]
How it was run: (§1)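 To prepare the extract, K562 pellets were dounce-homogenised in PBS pH 7.4 with 1 mM MgCl2, giving crude material at 1 mg/mL protein. This was treated with 10 μM compound for 30 min, then heated in aliquots for 3 min over 48°C-58°C before pooling and addition of NP-40 to 0.5% at 4°C. Centrifugation at 21,000xg for 90 min left soluble protein in the supernatant, which TMTpro 16plex LC-MS/MS quantified with equalised channel sums. Results are log-two fold changes in thermal stability compared with solvent controls, from duplicates.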

[2] = compound: CS(=O)(=O)N1CCN(Cc2cc3nc(-c4cccc5[nH]ncc45)nc(N4CCOCC4)c3s2)CC1 [pictilisib]
How it was run: as §1

[3] = compound: C[C@@H](Oc1cc(-c2cnn(C3CCNCC3)c2)cnc1N)c1c(Cl)ccc(F)c1Cl [crizotinib]
How it was run: as §1

[4] = compound: C[C@H](C1=CC=C(C=C1)C(=O)NC2=C3C=CNC3=NC=C2)N
How it was run: as §1

[5] = compound: C[C@H](Nc1ncnc2nc[nH]c12)c1cc2cccc(Cl)c2c(=O)n1-c1ccccc1 [duvelisib]
How it was run: as §1

[6] = compound: Cc1cc(Nc2cc(CN3CCOCC3)c3nc(C)c(Cc4ccc(Cl)cc4F)n3n2)n[nH]1 [gandotinib]
How it was run: as §1

[7] = compound: Cc1cc(Nc2cc(N3CCN(C)CC3)nc(Sc3ccc(NC(=O)C4CC4)cc3)n2)n[nH]1 [tozasertib]
How it was run: as §1

[8] = compound: Cc1ccc(-n2nc(C(C)(C)C)cc2NC(=O)Nc2ccc(OCCN3CCOCC3)c3ccccc23)cc1 [doramapimod]
How it was run: as §1

[9] = compound: Cc1ccc(NC(=O)c2ccc(CN3CC[C@H](N(C)C)C3)c(C(F)(F)F)c2)cc1Nc1nccc(-c2cncnc2)n1 [bafetinib]
How it was run: as §1

[10] = compound: Cc1cccc(CC(=O)N2CCc3c2ccc(-c2cn(C)c4ncnc(N)c24)c3F)n1
How it was run: as §1

[11] = compound: Cc1cn(-c2cc(NC(=O)c3ccc(C)c(Nc4nccc(-c5cccnc5)n4)c3)cc(C(F)(F)F)c2)cn1 [nilotinib]
How it was run: as §1

[12] = compound: Cc1nc(Nc2n[nH]c3c2CN(C(=O)N[C@H](CN(C)C)c2ccccc2)C3(C)C)c2sccc2n1
How it was run: as §1

[13] = compound: Cc1nc(Nc2ncc(C(=O)Nc3c(C)cccc3Cl)s2)cc(N2CCN(CCO)CC2)n1 [dasatinib]
How it was run: as §1

[14] = compound: Cc1ncc(-c2ccnc(Nc3ccc(S(C)(=O)=O)cc3)n2)n1C(C)C
How it was run: as §1

[15] = compound: Cn1cc(-c2ccc3c(c2)CCN3C(=O)Cc2cccc(C(F)(F)F)c2)c2c(N)ncnc21
How it was run: as §1

[16] = compound: Cn1cc(CNCC2CCN(c3ncc(C(=O)NO)cn3)CC2)c2ccccc21 [quisinostat]
How it was run: as §1

[17] = compound: Cn1cncc1[C@@](N)(c1ccc(Cl)cc1)c1ccc2c(c1)c(-c1cccc(Cl)c1)cc(=O)n2C [tipifarnib]
How it was run: as §1

[18] = compound: NC(=O)Nc1cc(-c2cccc(F)c2)sc1C(=O)N[C@H]1CCCNC1
How it was run: as §1

[19] = compound: NC(=O)c1cnc(N[C@@H]2CCCC[C@@H]2N)nc1Nc1cccc(-n2nccn2)c1
How it was run: as §1

[20] = compound: NC1(c2ccc(-c3nc4ccn5c(=O)[nH]nc5c4cc3-c3ccccc3)cc2)CCC1
How it was run: as §1

UniProt O15198, sequence (O15198 whole entry, looked up): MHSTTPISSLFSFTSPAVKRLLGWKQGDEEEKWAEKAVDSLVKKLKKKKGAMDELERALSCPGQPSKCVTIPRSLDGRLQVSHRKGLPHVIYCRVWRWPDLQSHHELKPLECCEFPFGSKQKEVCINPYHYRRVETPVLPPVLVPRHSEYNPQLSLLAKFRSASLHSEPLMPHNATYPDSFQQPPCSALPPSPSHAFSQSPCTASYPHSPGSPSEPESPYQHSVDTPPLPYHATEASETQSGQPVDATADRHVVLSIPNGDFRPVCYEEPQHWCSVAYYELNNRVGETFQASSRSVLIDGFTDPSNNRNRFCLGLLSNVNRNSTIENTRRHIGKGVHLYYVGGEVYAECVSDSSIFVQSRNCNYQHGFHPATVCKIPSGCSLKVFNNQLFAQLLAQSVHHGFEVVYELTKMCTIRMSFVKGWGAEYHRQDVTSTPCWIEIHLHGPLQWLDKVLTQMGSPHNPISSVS
UniProt Q13395, sequence (Q13395 whole entry, looked up): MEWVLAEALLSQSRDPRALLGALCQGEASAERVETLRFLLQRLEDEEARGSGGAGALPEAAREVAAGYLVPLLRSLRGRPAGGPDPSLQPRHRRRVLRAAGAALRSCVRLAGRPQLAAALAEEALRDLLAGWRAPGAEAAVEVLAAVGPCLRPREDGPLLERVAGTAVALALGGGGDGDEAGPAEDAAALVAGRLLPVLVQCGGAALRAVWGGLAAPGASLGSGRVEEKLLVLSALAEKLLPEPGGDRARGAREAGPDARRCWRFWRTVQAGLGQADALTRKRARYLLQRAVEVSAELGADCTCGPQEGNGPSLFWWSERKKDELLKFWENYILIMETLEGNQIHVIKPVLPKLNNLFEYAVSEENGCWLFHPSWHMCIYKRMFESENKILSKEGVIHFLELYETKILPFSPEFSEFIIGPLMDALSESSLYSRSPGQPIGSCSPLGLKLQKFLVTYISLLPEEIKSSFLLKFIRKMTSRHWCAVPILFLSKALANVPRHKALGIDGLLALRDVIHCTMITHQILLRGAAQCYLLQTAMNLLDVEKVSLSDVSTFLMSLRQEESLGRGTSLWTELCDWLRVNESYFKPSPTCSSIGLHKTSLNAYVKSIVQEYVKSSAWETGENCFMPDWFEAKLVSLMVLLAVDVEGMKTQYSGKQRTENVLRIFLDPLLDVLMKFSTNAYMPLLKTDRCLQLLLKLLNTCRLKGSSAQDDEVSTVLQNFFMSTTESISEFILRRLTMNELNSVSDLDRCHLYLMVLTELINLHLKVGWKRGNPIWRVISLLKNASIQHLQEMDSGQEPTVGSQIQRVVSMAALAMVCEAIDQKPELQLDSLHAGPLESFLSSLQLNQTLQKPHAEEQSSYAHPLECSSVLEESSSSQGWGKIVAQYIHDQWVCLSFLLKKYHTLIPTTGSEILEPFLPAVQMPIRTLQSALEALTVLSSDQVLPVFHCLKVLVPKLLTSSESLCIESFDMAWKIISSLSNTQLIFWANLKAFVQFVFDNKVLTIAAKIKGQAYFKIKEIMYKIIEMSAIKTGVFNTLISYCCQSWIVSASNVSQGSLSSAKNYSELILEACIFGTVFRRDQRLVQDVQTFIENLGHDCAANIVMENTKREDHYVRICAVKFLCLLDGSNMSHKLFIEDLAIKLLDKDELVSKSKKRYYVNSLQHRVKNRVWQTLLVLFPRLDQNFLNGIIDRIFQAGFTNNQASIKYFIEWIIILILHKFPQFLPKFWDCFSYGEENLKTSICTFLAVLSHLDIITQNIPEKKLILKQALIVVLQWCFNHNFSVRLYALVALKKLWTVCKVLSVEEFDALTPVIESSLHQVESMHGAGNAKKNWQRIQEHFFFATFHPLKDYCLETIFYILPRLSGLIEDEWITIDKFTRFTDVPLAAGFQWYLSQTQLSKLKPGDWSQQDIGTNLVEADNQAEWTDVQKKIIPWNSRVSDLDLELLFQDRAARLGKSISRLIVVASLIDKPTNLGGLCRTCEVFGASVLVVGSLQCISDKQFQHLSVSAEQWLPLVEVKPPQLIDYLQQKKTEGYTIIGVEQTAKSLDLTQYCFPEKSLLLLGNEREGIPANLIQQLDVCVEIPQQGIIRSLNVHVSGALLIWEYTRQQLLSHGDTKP
UniProt Q9Y3B4, sequence (Q9Y3B4 whole entry, looked up): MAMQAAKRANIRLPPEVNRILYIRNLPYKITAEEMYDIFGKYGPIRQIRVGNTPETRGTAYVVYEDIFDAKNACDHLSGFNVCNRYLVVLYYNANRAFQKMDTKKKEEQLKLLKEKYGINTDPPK
UniProt P62318, sequence (P62318 whole entry, looked up): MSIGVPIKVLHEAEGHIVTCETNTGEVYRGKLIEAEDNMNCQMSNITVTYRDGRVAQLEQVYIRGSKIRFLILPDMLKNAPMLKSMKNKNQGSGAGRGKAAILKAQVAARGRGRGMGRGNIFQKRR
UniProt P31947, sequence (P31947 whole entry, looked up): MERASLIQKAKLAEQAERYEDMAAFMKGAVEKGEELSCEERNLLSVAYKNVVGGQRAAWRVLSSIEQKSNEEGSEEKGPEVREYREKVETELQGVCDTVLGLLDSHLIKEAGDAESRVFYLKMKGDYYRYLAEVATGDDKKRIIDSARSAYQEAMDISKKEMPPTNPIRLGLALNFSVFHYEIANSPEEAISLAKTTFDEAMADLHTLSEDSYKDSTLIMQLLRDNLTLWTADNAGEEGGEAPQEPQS
UniProt Q96BD8, sequence (Q96BD8 whole entry, looked up): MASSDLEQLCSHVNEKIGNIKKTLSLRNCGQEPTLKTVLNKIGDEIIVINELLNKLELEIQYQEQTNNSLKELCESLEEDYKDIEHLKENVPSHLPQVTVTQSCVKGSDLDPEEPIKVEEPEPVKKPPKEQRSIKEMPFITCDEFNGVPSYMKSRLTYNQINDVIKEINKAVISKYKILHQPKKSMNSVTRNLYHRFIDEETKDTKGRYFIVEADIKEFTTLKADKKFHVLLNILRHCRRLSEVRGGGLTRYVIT
UniProt Q14534, sequence (Q14534 whole entry, looked up): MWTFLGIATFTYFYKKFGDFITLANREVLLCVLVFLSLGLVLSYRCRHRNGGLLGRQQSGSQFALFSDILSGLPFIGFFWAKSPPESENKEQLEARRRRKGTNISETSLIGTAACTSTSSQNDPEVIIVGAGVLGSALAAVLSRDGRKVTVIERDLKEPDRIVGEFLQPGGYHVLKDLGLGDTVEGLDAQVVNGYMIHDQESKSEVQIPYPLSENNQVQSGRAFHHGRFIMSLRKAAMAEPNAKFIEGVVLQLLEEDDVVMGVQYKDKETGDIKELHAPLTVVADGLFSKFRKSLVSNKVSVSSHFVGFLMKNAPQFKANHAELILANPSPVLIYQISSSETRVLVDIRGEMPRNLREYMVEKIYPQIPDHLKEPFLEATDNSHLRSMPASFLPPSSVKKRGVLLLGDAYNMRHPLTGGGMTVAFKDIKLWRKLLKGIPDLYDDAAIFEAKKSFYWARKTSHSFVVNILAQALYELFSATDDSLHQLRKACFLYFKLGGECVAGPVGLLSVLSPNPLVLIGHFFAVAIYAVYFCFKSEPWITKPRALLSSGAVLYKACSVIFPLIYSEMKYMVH
UniProt P49281, sequence (P49281 whole entry, looked up): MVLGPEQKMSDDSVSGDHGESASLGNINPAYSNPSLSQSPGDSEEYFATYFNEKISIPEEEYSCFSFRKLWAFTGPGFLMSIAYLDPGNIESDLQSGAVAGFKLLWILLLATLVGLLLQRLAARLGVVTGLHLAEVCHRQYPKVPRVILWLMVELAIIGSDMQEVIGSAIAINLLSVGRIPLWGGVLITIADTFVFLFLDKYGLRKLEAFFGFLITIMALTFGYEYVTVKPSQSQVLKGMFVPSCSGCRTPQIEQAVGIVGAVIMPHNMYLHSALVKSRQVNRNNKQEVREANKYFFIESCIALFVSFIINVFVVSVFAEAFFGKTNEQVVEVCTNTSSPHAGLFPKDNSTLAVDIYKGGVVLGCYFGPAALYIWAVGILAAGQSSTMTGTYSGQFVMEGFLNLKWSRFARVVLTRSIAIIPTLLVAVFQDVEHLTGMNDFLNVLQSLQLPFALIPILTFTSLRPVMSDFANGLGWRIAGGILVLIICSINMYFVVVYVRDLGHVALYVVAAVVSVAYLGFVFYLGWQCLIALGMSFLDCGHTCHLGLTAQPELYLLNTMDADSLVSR

| Target | log2 fold change [1] | log2 fold change [2] | log2 fold change [3] | log2 fold change [4] | log2 fold change [5] | log2 fold change [6] | log2 fold change [7] | log2 fold change [8] | log2 fold change [9] | log2 fold change [10] | log2 fold change [11] | log2 fold change [12] | log2 fold change [13] | log2 fold change [14] | log2 fold change [15] | log2 fold change [16] | log2 fold change [17] | log2 fold change [18] | log2 fold change [19] | log2 fold change [20] |
| --- | --- | --- | --- | --- | --- | --- | --- | --- | --- | --- | --- | --- | --- | --- | --- | --- | --- | --- | --- | --- |
| SFN (UniProt P31947) | 0.018 | 0.117 | 0.055 | 0.347 (active) | -0.029 | -0.043 | 0.006 | 0.019 | 0.047 | -0.117 | -0.036 | -0.007 | 0.088 | -0.007 | 0.008 | 0.077 | 0.052 | -0.048 | -0.023 | 0.035 |
| SNRPD3 (UniProt P62318) | -0.027 | -0.06 | 0.008 | -0.233 (active) | 0.052 | 0.102 | 0.028 | 0.014 | 0.069 | 0.11 | 0.028 | -0.006 | 0.016 | -0.034 | 0.009 | -0.002 | -0.002 | 0.029 | 0.004 | 0.001 |
| SMAD9 (UniProt O15198) | -0.056 | -0.036 | -0.027 | -0.047 | 0.091 | 0.077 | 0.091 | 0.024 | 0.014 | -0.019 | 0.066 | 0.054 | 0.062 | -0.028 | -0.038 | -0.036 | -0.021 | 0.016 | 0.02 | -0.065 |
| SF3B6 (UniProt Q9Y3B4) | -0.01 | -0.083 | -0.008 | 0.009 | 0.059 | -0.069 | -0.188 | 0.047 | -0.009 | -0.058 | 0.045 | 0.013 | -0.036 | -0.028 | -0.038 | 0.016 | 0.021 | 0 | -0.054 | -0.03 |
| SQLE (UniProt Q14534) | -0.056 | -0.04 | -0.057 | -0.025 | -0.057 | -0.028 | 0.068 | -0.035 | -0.047 | 0.031 | 0.082 | 0.014 | -0.09 | -0.039 | 0.024 | 0.191 | 0.018 | -0.014 | -0.032 | -0.034 |
| SKA1 (UniProt Q96BD8) | 0.001 | 0.043 | 0.009 | -0.032 | 0.042 | 0.001 | 0.086 | 0.037 | -0.029 | 0.024 | -0.095 | 0.052 | -0.034 | 0.023 | -0.032 | -0.104 | 0.039 | 0.038 | -0.042 | 0.014 |
| TARBP1 (UniProt Q13395) | -0.009 | 0.007 | -0.122 | 0.017 | -0.034 | -0.124 | 0.098 | -0.022 | -0.044 | 0.079 | -0.045 | 0.036 | -0.03 | -0.003 | 0.046 | -0.158 | 0.007 | 0.142 | 0.007 | -0.021 |
| SLC11A2 isoform 3 (UniProt P49281) | 0 | -0.014 | -0.004 | -0.052 | -0.025 | 0.033 | -0.08 | -0.018 | 0.035 | 0.036 | -0.099 | -0.108 | 0.07 | 0.03 | -0.048 | -0.112 | -0.089 | 0.055 | -0.042 | 0.111 |
